Reference: publication PMC7862700, “An all-to-all approach to the identification of sequence-specific readers for epigenetic DNA modifications on cytosine”

Columns and labels:
Test in all cases: DAPPL (digital affinity profiling via proximity ligation, sequencing); 10 mM Tris-HCl pH 7.5, 50 mM NaCl, 1 mM DTT, 4% glycerol, room temperature, 30 min; GST-TFs on glutathione beads, 16-mer random dsDNA library, 0.1% formaldehyde crosslink after washing; high values mean tight binding
Conditions in all cases: protein: recombinant; tags: N-terminal GST; dsDNA, one strand shown
ETV1 = ETV1 (Homo sapiens, UniProt P50549 1-477)
ETV1, sequence (P50549 whole entry, the tested form may be a part): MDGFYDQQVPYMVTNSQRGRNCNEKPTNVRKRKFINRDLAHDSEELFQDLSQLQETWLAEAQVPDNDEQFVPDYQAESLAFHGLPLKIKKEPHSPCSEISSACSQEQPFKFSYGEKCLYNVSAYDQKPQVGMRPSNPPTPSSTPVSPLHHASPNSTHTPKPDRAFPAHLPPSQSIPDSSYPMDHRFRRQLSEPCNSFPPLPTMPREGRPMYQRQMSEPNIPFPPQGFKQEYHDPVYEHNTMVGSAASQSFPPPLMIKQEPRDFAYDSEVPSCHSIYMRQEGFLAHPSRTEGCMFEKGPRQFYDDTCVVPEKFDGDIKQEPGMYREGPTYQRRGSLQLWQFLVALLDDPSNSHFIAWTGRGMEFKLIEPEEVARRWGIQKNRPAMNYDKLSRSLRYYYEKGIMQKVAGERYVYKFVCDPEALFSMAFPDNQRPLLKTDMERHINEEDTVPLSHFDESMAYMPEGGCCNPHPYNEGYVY
Summary of the method: (§1)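 Human transcription factors fused to GST were expressed in yeast, captured on glutathione beads, given DNA barcodes and pooled with a GST-only negative control. Pools were incubated with 200 nmole of a 16-mer random double-stranded DNA library in Tris/NaCl/DTT/glycerol buffer at room temperature for 30 min. They were then washed, crosslinked with 0.1% formaldehyde, proximity-ligated (BsaI/T4 ligase, 1 h, 37 °C), PCR-amplified and sequenced on an Illumina NextSeq500. Binding signal is each 6-mer's read frequency for a factor divided by its frequency for the GST control.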

ERF = target: T1, ERF (Homo sapiens, UniProt P50548 1-548)
T1 sequence: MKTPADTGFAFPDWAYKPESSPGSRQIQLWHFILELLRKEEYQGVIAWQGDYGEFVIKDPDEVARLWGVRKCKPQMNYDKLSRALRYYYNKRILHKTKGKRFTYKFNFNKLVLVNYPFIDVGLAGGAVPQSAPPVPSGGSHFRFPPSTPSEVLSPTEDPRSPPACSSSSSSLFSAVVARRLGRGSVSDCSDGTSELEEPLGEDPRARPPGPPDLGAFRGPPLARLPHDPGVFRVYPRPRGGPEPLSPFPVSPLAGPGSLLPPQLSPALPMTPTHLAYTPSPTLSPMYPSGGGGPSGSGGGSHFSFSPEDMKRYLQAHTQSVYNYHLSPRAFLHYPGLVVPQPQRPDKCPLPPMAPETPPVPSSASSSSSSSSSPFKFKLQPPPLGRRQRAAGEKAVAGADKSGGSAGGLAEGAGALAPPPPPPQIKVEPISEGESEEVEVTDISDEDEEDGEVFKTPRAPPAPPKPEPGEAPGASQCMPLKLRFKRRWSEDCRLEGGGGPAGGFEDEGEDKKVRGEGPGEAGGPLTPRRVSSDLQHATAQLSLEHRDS
Summary of the method: as §1

ETV3L = target: T2, ETV3L (Homo sapiens, UniProt Q6ZN32 1-361)
T2 sequence: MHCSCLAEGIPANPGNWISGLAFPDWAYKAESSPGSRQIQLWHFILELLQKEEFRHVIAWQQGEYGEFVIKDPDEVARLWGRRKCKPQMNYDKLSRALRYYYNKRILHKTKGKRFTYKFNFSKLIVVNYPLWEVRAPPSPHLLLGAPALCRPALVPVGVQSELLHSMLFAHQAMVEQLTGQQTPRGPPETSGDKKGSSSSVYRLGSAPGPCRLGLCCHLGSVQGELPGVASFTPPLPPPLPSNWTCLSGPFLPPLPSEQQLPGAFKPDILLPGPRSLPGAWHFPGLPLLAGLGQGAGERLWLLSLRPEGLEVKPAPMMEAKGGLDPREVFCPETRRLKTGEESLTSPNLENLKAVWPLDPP
Summary of the method: as §1

ETS2 = target: T3, ETS2 (Homo sapiens, UniProt P15036 1-469)
T3 sequence: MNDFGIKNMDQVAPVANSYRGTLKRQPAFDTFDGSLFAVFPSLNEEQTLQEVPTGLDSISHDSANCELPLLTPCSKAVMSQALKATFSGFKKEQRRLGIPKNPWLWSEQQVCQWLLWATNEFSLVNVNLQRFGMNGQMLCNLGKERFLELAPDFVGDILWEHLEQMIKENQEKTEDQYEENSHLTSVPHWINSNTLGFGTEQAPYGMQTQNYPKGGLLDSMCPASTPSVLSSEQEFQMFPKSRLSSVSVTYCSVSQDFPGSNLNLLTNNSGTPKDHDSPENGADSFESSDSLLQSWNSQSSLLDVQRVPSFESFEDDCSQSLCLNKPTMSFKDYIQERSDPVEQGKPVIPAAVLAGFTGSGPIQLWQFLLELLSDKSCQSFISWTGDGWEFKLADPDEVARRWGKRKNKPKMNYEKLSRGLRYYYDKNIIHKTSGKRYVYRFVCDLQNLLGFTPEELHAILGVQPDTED
Summary of the method: as §1

SPDEF = target: T4, SPDEF (Homo sapiens, UniProt O95238 1-335)
T4 sequence: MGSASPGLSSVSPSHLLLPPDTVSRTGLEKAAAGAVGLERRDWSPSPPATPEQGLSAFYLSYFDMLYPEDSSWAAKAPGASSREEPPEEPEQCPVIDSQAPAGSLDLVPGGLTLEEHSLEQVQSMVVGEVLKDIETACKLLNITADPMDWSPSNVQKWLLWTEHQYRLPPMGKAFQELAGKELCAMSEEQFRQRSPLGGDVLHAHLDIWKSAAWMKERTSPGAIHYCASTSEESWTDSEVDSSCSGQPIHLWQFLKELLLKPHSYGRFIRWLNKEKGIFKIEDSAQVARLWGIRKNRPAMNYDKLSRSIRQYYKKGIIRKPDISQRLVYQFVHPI
Summary of the method: as §1

ETV7 = target: T5, ETV7 (Homo sapiens, UniProt Q9Y603 1-341)
T5 sequence: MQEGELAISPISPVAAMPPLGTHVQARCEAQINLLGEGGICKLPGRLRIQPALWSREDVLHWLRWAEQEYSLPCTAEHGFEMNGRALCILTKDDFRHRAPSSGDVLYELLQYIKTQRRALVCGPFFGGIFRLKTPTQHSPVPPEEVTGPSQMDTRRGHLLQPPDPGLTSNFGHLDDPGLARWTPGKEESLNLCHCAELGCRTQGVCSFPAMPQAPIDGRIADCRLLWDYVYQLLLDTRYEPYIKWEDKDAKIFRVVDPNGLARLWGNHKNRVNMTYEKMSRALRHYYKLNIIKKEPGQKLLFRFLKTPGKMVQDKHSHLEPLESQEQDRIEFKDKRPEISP
Summary of the method: as §1

ELF5 = target: T6, ELF5 (Homo sapiens, UniProt Q9UKW6-2 1-255)
T6 sequence: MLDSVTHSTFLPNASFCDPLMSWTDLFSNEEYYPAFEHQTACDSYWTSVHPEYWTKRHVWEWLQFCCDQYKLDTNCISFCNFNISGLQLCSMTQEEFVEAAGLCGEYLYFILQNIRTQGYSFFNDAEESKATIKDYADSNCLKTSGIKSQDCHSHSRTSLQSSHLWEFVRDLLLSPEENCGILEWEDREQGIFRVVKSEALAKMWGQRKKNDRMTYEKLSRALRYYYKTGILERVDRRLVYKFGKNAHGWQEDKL
Summary of the method: as §1

ETV3 = target: T7, ETV3 (Homo sapiens, UniProt P41162-2 1-143)
T7 sequence: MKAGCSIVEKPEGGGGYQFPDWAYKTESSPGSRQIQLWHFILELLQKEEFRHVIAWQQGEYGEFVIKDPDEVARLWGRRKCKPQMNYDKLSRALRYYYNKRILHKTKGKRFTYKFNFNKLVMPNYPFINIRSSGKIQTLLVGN
Summary of the method: as §1

ETV6 = ETV6 (Homo sapiens, UniProt P41212 1-452)
ETV6, sequence (P41212 whole entry): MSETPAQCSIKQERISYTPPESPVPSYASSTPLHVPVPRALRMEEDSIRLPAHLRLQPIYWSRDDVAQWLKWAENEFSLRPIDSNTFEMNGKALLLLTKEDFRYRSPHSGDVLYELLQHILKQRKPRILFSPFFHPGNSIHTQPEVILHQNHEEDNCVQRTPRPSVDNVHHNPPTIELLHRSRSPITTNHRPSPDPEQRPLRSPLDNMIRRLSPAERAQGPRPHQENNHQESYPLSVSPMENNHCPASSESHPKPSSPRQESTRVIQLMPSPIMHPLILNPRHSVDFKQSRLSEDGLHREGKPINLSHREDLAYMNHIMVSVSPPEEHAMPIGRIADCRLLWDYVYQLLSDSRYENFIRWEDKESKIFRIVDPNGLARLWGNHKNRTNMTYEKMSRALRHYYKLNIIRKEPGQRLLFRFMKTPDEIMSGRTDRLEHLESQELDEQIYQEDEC
Summary of the method: as §1

Question: With CCCGTT as the sequence, how does the binding signal (ETV1) read?
Answer: 1.03 fold enrichment (6-mer frequency, TF over GST control)

Question: What about the binding signal (ERF) of the same sequence?
Answer: 1.13 fold enrichment (6-mer frequency, TF over GST control)

Question: And the binding signal (ETV3L)?
Answer: 1.19 fold enrichment (6-mer frequency, TF over GST control)

Question: And the binding signal (ETS2)?
Answer: 1.1 fold enrichment (6-mer frequency, TF over GST control)

Question: And the binding signal (SPDEF)?
Answer: 1.2 fold enrichment (6-mer frequency, TF over GST control)

Question: What about the binding signal (ETV7) of the same sequence?
Answer: 1.19 fold enrichment (6-mer frequency, TF over GST control)

Question: What about the binding signal (ELF5) of the same sequence?
Answer: 1.27 fold enrichment (6-mer frequency, TF over GST control)

Question: And the binding signal (ETV3)?
Answer: 1.17 fold enrichment (6-mer frequency, TF over GST control)

Question: What about the binding signal (ETV6) of the same sequence?
Answer: 1.16 fold enrichment (6-mer frequency, TF over GST control)
